Compounds without any hit were thinned out: in the full panel of roughly 83,000, 20% have a hit.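 Method: cells in 96-well plates; compound added at one concentration; 48 h incubation; percent growth measured; values under 10 scored active.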 The source made the active and inactive calls.
Tests used:
Test in all cases: NCI-60 one-dose screen, 48 h (100 = growth as untreated, 0 = no growth, -100 = all killed)
Conditions in all cases: 10 µM unless noted
T-47D breast = tested on: T-47D breast
BT-549 breast = tested on: BT-549 breast
MDA-MB-435 melanoma = tested on: MDA-MB-435 melanoma
SW-620 colon = tested on: SW-620 colon
MCF7 breast = tested on: MCF7 breast
HCT-116 colon = tested on: HCT-116 colon
HCC-2998 colon = tested on: HCC-2998 colon
KM12 colon = tested on: KM12 colon

Measured: growth

CCOC(=O)c1c2c(n3ccc(NC(=O)CCN4CCCCC4)cc13)C(=O)c1ncccc1C2=O
inactive: T-47D breast 44.6% | BT-549 breast 58.5%
active: MDA-MB-435 melanoma -61.8% | SW-620 colon -20.2% | MCF7 breast -61.1% | HCT-116 colon -61.1% | HCC-2998 colon -66% | KM12 colon -75.6%

O=C(O)C(O)C(O)C(=O)O.[NH-]C1CCCCC1[NH-].[Pt+2] (stereo unspecified)
inactive: T-47D breast 105% | BT-549 breast 108% | MDA-MB-435 melanoma 104% | SW-620 colon 95% | MCF7 breast 91.9% | HCT-116 colon 95.1% | HCC-2998 colon 104% | KM12 colon 96.4%

CCCCCCNC(=O)Oc1ccc(/C(=C(\C)c2ccccc2)c2ccc(OCCN(CC)CC)cc2)cc1
inactive: T-47D breast 35.5% | BT-549 breast 71.8% | MDA-MB-435 melanoma 45.6% | SW-620 colon 18.8% | MCF7 breast 16.1% | HCT-116 colon 30.2% | HCC-2998 colon 60% | KM12 colon 37.8%

CC1(C)CC(C(=O)OCCCCCCCCCCC[P+](c2ccccc2)(c2ccccc2)c2ccccc2)C(C)(C)N1O (stereo unspecified)
active: T-47D breast -54.3% | BT-549 breast -42.1% | MDA-MB-435 melanoma -70.3% | SW-620 colon -81% | MCF7 breast -80.6% | HCT-116 colon -8.91% | HCC-2998 colon -84.9% | KM12 colon -94.6%

Nc1cc(O)cc2cccnc12
inactive: T-47D breast 83.9% | BT-549 breast 87% | SW-620 colon 79.7% | MCF7 breast 55.8% | HCT-116 colon 80.3% | HCC-2998 colon 100% | KM12 colon 99.8%
active: MDA-MB-435 melanoma -9.72%

COc1ccc(C2Nc3ccccc3-n3cccc32)cc1 (stereo unspecified)
inactive: T-47D breast 84.2% | BT-549 breast 97.1% | MDA-MB-435 melanoma 103% | SW-620 colon 100% | MCF7 breast 95.7% | HCT-116 colon 94% | HCC-2998 colon 103% | KM12 colon 98.7%

Brc1cccc(-c2cc(-c3ccc4c(c3)OCCO4)[nH]n2)c1
active: MDA-MB-435 melanoma -40.2% [25 µM]
inactive: T-47D breast 29% [25 µM] | BT-549 breast 41.7% [25 µM] | SW-620 colon 28.7% [25 µM] | MCF7 breast 10.6% [25 µM] | HCT-116 colon 21% [25 µM] | HCC-2998 colon 44.6% [25 µM] | KM12 colon 22.9% [25 µM]

O=C(CCN1CCOCC1)Nc1ccc(Cn2nnc3c2C(=O)c2nnn(Cc4ccc(NC(=O)CCN5CCOCC5)cc4)c2C3=O)cc1
inactive: BT-549 breast 29.6% | SW-620 colon 30.7% | KM12 colon 43%
active: T-47D breast -3.09% | MDA-MB-435 melanoma -76.2% | MCF7 breast -56.3% | HCT-116 colon -15.6% | HCC-2998 colon -7.48%

CCCCCCCCCCCCNC(=O)[C@H]1CSC(c2ccc(OC)c(F)c2)N1 (stereo partly specified)
active: T-47D breast -68.9% | BT-549 breast -84.3% | MDA-MB-435 melanoma -92% | SW-620 colon -70.4% | MCF7 breast -68.1% | HCT-116 colon -88.7% | HCC-2998 colon -83.6% | KM12 colon -84.6%

O=C(O)c1ccc2c(c1Sc1ccccc1)C(=O)c1ccccc1C2=O
inactive: T-47D breast 98.6% | BT-549 breast 83.8% | MDA-MB-435 melanoma 73.1% | SW-620 colon 121% | MCF7 breast 95.4% | HCT-116 colon 98.5% | HCC-2998 colon 105% | KM12 colon 101%

CCOC(=O)c1c2ncccc2n2c(=O)n(-c3ccc(Cl)cc3)nnc12
inactive: T-47D breast 61.1% | BT-549 breast 43.6% | MDA-MB-435 melanoma 49.7% | SW-620 colon 105% | MCF7 breast 76.6% | HCT-116 colon 86.9% | HCC-2998 colon 90.3% | KM12 colon 70.7%

CC(=O)C1=C(O)C=C2Oc3c(C(=O)/C=C/c4cc(C(F)(F)F)cc(C(F)(F)F)c4)c(O)c(C)c(O)c3[C@]2(C)C1=O
active: T-47D breast -18.7% | BT-549 breast -29.6% | MDA-MB-435 melanoma -33.9% | SW-620 colon -10.2% | MCF7 breast -42% | HCT-116 colon -30% | HCC-2998 colon -87.4% | KM12 colon -46%

Nc1nc2ccc(-c3nc4ccc5[nH]ncc5c4c4c3CCC4)cc2s1
inactive: T-47D breast 31.2% | BT-549 breast 47.1% | MCF7 breast 13% | HCT-116 colon 15.9% | HCC-2998 colon 50.9% | KM12 colon 25.1%
active: MDA-MB-435 melanoma -35.5% | SW-620 colon 6.95%

C=C1CC[C@@H]2[C@](C)(COC(C)=O)[C@H](OC(C)=O)CC[C@@]2(C)[C@@H]1CC(Nc1ccc(S(=O)(=O)Nc2ccc(Cl)nn2)cc1)C1=CCOC1=O (stereo partly specified)
active: BT-549 breast -9.45% | MDA-MB-435 melanoma 8.13% | SW-620 colon -37.7% | HCT-116 colon -34.1%
inactive: T-47D breast 34.1% | MCF7 breast 16.8% | HCC-2998 colon 88.5% | KM12 colon 27%

COc1cc(-c2nc3ccccc3s2)ccc1NC(=O)COc1ccc(Cl)cc1
inactive: T-47D breast 23% | BT-549 breast 87.6% | MDA-MB-435 melanoma 72% | SW-620 colon 87.6% | MCF7 breast 40.4% | HCT-116 colon 44.9% | HCC-2998 colon 85.1% | KM12 colon 45.6%

COc1ccc(-c2cn3c(ccc4ccccc43)n2)cc1
inactive: T-47D breast 76.5% | BT-549 breast 97.8% | MDA-MB-435 melanoma 114% | SW-620 colon 97.5% | MCF7 breast 75.8% | HCT-116 colon 96.5% | HCC-2998 colon 109% | KM12 colon 95.2%

CCOC(=O)C(CC)n1c(=O)c2cc(OC)c(OC)cc2c2cnc3[nH]ccc3c21 (stereo unspecified)
inactive: T-47D breast 26.1% | BT-549 breast 47.6% | MDA-MB-435 melanoma 88.2% | SW-620 colon 79.9% | MCF7 breast 50.1% | HCT-116 colon 67.9% | HCC-2998 colon 83.4% | KM12 colon 26%

COc1ccc(C(=O)/C=C/c2c[n+](=O)c3ccc(F)cc3n2[O-])cc1
inactive: T-47D breast 93.1% | BT-549 breast 103% | MDA-MB-435 melanoma 119% | SW-620 colon 109% | MCF7 breast 98.9% | HCT-116 colon 103% | HCC-2998 colon 104% | KM12 colon 113%

Nc1nc2c(c3ncccc13)C(c1cccc(Br)c1)Cc1ncccc1-2 (stereo unspecified)
inactive: T-47D breast 29.3% | BT-549 breast 24.8% | SW-620 colon 29.1% | MCF7 breast 16.5% | HCT-116 colon 11.5% | HCC-2998 colon 25.4% | KM12 colon 18.4%
active: MDA-MB-435 melanoma 1.43%

CS(CCCCN=C=S)=NC(=O)c1c(F)c(F)c(F)c(F)c1F (stereo unspecified)
inactive: T-47D breast 19.1% | BT-549 breast 95.7% | MDA-MB-435 melanoma 70.8% | SW-620 colon 52.6% | MCF7 breast 22.8% | HCT-116 colon 54% | HCC-2998 colon 104% | KM12 colon 55.8%

C[C@H](CCC(=O)O)[C@H]1CC[C@H]2[C@@H]3CC[C@@H]4/C(=C\c5ccco5)C(=O)/C(=C\c5ccco5)C[C@]4(C)[C@H]3CC[C@]12C
inactive: T-47D breast 55.6% | BT-549 breast 52.9% | MDA-MB-435 melanoma 37.1% | SW-620 colon 27.4% | MCF7 breast 32.5% | HCT-116 colon 21.8% | HCC-2998 colon 92.8% | KM12 colon 74.5%

Cc1nn(-c2nc3ccccc3[nH]2)c2c1C(c1ccc3c(c1)OCO3)CC(=O)N2 (stereo unspecified)
inactive: T-47D breast 45.6% | BT-549 breast 49.4% | SW-620 colon 10.8% | MCF7 breast 17.4% | HCC-2998 colon 63.6%
active: MDA-MB-435 melanoma 5.5% | HCT-116 colon 6.24% | KM12 colon 1.53%

Oc1ccccc1N=Cc1c(O)ccc2ccccc12
inactive: T-47D breast 63% | BT-549 breast 54.5% | MDA-MB-435 melanoma 79.1% | SW-620 colon 85.7% | MCF7 breast 70.4% | HCT-116 colon 70.6% | HCC-2998 colon 92.4% | KM12 colon 59.1%

COc1c2ccccc2c(OC)c2[nH]c(=O)ccc12
active: MDA-MB-435 melanoma -67.2%
inactive: T-47D breast 67.8% | BT-549 breast 26.7% | SW-620 colon 61.7% | MCF7 breast 42.2% | HCT-116 colon 57.6% | HCC-2998 colon 81% | KM12 colon 36.2%

CCN(CC)CCCC(C)NCCCNc1cccc2cccnc12 (stereo unspecified)
inactive: T-47D breast 89.5% | BT-549 breast 102% | MDA-MB-435 melanoma 106% | SW-620 colon 96.5% | MCF7 breast 95.9% | HCT-116 colon 95.4% | HCC-2998 colon 82.5% | KM12 colon 102%

CS(=O)CCCCCN=C=S (stereo unspecified)
inactive: MDA-MB-435 melanoma 20.4%
active: T-47D breast -26.3% | BT-549 breast 2.12% | SW-620 colon 5.5% | MCF7 breast 0.852% | HCT-116 colon -2.02% | HCC-2998 colon -11.3% | KM12 colon -12.6%

CCOC(=O)c1cnc2cc(Cl)c(F)cc2c1Nc1cccc(NS(C)(=O)=O)c1
inactive: T-47D breast 93.5% | BT-549 breast 105% | MDA-MB-435 melanoma 104% | SW-620 colon 94.1% | MCF7 breast 92.5% | HCT-116 colon 86.5% | HCC-2998 colon 98.4% | KM12 colon 93.8%

CC/C=C\C[C@H](O)C/C=C1/C(=O)C=C[C@@H]1C/C=C\CCCC(=O)OC(C)C
active: T-47D breast 6.79% | BT-549 breast -18.3% | MDA-MB-435 melanoma 2.16% | SW-620 colon 0.553% | MCF7 breast 3.64% | HCT-116 colon -70.1% | HCC-2998 colon -88% | KM12 colon -62.2%

CSc1nc(NCCCNc2ccnc3cc(Cl)ccc23)cc(-c2ccccc2)n1
inactive: T-47D breast 66.3% | BT-549 breast 86.9% | MDA-MB-435 melanoma 55.4% | SW-620 colon 72% | HCT-116 colon 43.1% | KM12 colon 68.3%
active: MCF7 breast 6.05% | HCC-2998 colon -59.6%

Nc1cc(-c2nc3sccn3c2-c2ccnc(NCCCNS(=O)(=O)c3ccc(F)cc3)n2)ccc1F
inactive: T-47D breast 15.4% | BT-549 breast 52.2% | MDA-MB-435 melanoma 22.9% | SW-620 colon 54.7% | MCF7 breast 37.4% | HCT-116 colon 36.8% | HCC-2998 colon 90.3% | KM12 colon 59.7%

O=S(=O)(NCCCNc1cc(-c2cn(-c3ccccc3)nc2-c2cccc(O)c2)ccn1)c1ccccc1
inactive: T-47D breast 18.4% | BT-549 breast 44.1% | MDA-MB-435 melanoma 52.3% | SW-620 colon 25.5% | MCF7 breast 31.6% | HCT-116 colon 40% | HCC-2998 colon 22.1% | KM12 colon 30.1%

COC(=S)SCN(CSC(=S)OC)c1ccc(Cl)cc1
inactive: T-47D breast 70.1% | BT-549 breast 65.8% | MDA-MB-435 melanoma 95.3% | SW-620 colon 99.1% | MCF7 breast 73.5% | HCT-116 colon 79.7% | HCC-2998 colon 100% | KM12 colon 98.2%

— PubChem BioAssay (NCI)
